Hits are enriched below; roughly 7.5% of the tested compounds scored in any of these assays.
Rab9 promoter act: activators of Rab9 promoter. AID 485297. Huh7 Rab9 promoter-luciferase reporter, luminescence, 24 h. 2.8% of 320,000 active. Potency, µM (series often up to 9.22 µM), for the others: at the highest dose activation, negative = inhibition, most hits filed as activators; also: % of control where 0% means no effect; nearly all actives have a fitted effect of over 60% in size
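Rab9 promoter-driven luciferase in stably transfected Huh7 cells; 1500 cells/well rested 2 h, exposed to compound in DMSO for 24 h at 37 °C, 5% CO2. Luminescence read 10 min after adding luciferase reagent at ambient temperature.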
SMN2 splice enh: SMN2 splice variant enhancement. HEK293 SMN2-luciferase splicing reporter, luminescence, 30-36 h. Potency, µM (doses to about 46.1 µM), for the others: top-dose activity change, positive = activation, most hits filed as activators. 2.8% of 210,000 active; also: % of control where 0% means no effect; nearly all actives have a fitted effect of over 55% in size
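qHTS luciferase splicing reporter: luminescence rises when SMN2 exon 7 is included in transfected HEK293 cells. Compound exposure lasted 30-36 h at 37C, with 4.5 mM final sodium butyrate as control, followed by a ONE-Glo read.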
NPC1 prom act: activates the NPC1 promoter. Huh7 NPC1 promoter luciferase reporter, 24 h. Potency, µM (highest dose often 9.22 µM), inactives show at the highest dose activation, actives largely listed as activators. 2.4% of 320,000 active. AID 485313; also: % of control where 0% means no effect; nearly all actives have a fitted effect of over 60% in size
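Quantitative HTS used a cell-based reporter: Huh7 cells stably bearing the NPC1 promoter upstream of luciferase were treated with compounds for 24 h, and promoter activation was read as luminescence.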
ELG1 genotoxic: inducers of genotoxicity in HEK293T ELG1-luciferase cells; HEK293T ELG1-luciferase reporter, luminescence, 16 h; Potency, µM (series often up to 46 µM), for the others: top-dose activity change, positive = activation, actives largely listed as activators; 1.3% of 330,000 active; also: % of control where 0% means no effect; nearly all actives have a fitted effect of over 60% in size
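HEK293T cells expressing luciferase-tagged ELG1 were exposed to compound or DMSO vehicle for 16 hr at 37 °C and 5% CO2. Luciferase activity was then measured with ONE-Glo after 30 min at room temperature.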
KinaseGlo FLuc: counter-screen: inhibitors of Kinase-Glo firefly luciferase. Q27757. Kinase-Glo luciferase, ATP luminescence, 8 min. Potency, µM (top dose mostly 38.3 µM), for inactives: top-dose activity change, negative = inhibition, hits mostly inhibitors. 0.28% of 200,000 active; also: % is scaled to controls: 0 for no effect and ±100 for the full control effect; nearly all actives have a fitted effect of over 60% in size
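Luminescence was the read-out, taken after 8-minute incubation at ambient temperature. Luciferase turned over luciferin with 10 uM ATP in imidazole pH 7.2 buffer containing KCl, MgCl2, Tween 20 and BSA.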
FLuc counter: inhibits or activates purified firefly luciferase, miR-21 counter-screen; P08659; purified FLuc, Km substrates, luminescence inhibition; Potency, µM (top dose mostly 57.5 µM), inactives show at the highest dose activity change, negative = inhibition, most hits filed as inhibitors; 6.9% of 360,000 active;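 also: plate controls were vehicle for no effect and reference inhibitor for full effect; nearly all actives have a fitted effect of over 55% in size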
Target sequence (P08659 whole entry, looked up): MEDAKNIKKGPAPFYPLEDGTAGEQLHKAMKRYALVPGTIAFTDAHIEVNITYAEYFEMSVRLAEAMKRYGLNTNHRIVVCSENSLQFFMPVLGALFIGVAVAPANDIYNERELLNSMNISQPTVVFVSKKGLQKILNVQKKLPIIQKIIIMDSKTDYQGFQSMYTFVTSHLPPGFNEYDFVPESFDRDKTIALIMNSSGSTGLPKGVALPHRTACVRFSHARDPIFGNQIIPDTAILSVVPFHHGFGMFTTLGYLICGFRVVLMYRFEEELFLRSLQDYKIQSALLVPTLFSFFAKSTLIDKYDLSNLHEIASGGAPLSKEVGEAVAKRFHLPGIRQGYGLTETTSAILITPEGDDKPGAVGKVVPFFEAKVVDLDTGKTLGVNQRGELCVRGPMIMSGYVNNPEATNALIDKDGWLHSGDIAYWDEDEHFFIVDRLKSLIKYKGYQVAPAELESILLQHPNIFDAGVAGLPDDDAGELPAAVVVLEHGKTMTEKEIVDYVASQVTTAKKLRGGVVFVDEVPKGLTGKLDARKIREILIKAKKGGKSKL
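Purified P. pyralis luciferase (10nM final) with 10uM D-luciferin and 10uM ATP (Km levels) in 50mM Tris acetate pH 7.5, 10mM Mg acetate, 0.01% Tween-20, 0.05% BSA; qHTS 6-point titration, ~60 µM downward; luminescence read.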
Active calls of the source: *; u = inconclusive; x = no result shown; [ ] = another dose, or the depositor's remark. Calls follow the shape of the dose curve; as a rule, active = well fitted curve in the direction sought with a large enough effect; inconclusive = small, poorly fitted or top-dose-only effect, or another doubt; inactive = no such curve, though single readings can be large; an effect the other way counts as inactive or inconclusive. Potency is read from the fitted curve at half-maximal effect.

SMILES | Rab9 promoter act | SMN2 splice enh | NPC1 prom act | ELG1 genotoxic | KinaseGlo FLuc | FLuc counter
CCOC(=O)N1CCc2c(sc(NCc3cccs3)c2C(=O)Nc2ccc(OC)cc2OC)C1 | x | x | x | x | x | 13.5µM*
CCOC(=O)C1=C(O)/C(=C/c2ccc(CNC(=O)C(=O)Nc3ccc(C)cc3)o2)N=C1C | 10.5% | -12.3% | 8.0% | u | 13.0% | 7.57µM*
Cc1ccc(C(=O)/C=C/c2ccc(Br)cc2)o1 | -1.9% | -5.4% | -4.0% | 10.4% | -6.0% | 2.39µM*
CCn1c(-c2cccnc2Cl)nc2cc(Cl)c(Cl)cc21 | 9.8% | -15.1% | -10.0% | -1.3% | 6.0% | u
COc1ccc(Cn2ccc3nc(C)c(C(=O)N4CCN(c5ccccc5F)CC4)cc3c2=O)cc1 | x | x | x | x | x | -8.2%
N/C(=N\OC(=O)COc1cc(Cl)c(Cl)cc1Cl)c1ccncc1 | u | 14.1µM* | u | 18.3µM* | 3.0% | 13.5µM*
COc1cc(OC)c(N2CC(C(=O)Nc3cccc(C(=O)NC4CC4)c3)CC2=O)cc1Cl (stereo not given) | -7.2% | x | -3.6% | 0.7% | x | 3.7%
O=C(O)CC(c1ccc(C(F)(F)F)cc1)N1Cc2ccccc2C1=O (stereo not given) | 2.0%[1.84 µM] | x | -9.3% | -3.5% | x | -2.5%
CC(C)C1NC(=O)[C@H](CCCCN)NC(=O)[C@@H](Cc2c[nH]c3ccccc23)NC(=O)[C@H](Cc2ccc(O)cc2)NC(=O)[C@H](C)N(C)C(=O)[C@H](Cc2ccccc2)NC1=O (stereo not given in full) | x | -7.6% | x | x | -1.8% | x
O=C1C(C=Nc2ccccc2)=C(O)c2ccccc21 | 1.58µM* | 15.8µM* | 3.16µM* | u | 12.6µM* | 0.536µM*
COc1ccc(C(=O)Nc2nc3c(s2)CCCC3)cc1Cl | x | x | x | x | x | 2.39µM*
O=C(Nc1cccc(C(=O)O)c1)/C(=C\C=C\c1ccccc1)NC(=O)c1ccccc1 | -3.8% | 0.7% | -0.9% | -1.8% | -2.9% | 13.5µM*
O=C(NC1CCN(Cc2ccccc2)CC1)c1ccc(Cn2c(=O)c3ccccc3n(Cc3ccc(Cl)cc3)c2=O)cc1 | x | -2.8% | x | x | x | -5.0%
O=C(COc1ccc2ccccc2c1)Nc1ccncc1 | -12.5% | x | 1.6% | -2.3% | 1.1% | 9.53µM*
Oc1ccccc1/C=N/NC1=NCCCCC1 | 2.24µM* | 12.6µM* | 1.41µM* | u | 3.2% | 13.5µM*
Cc1cc(=O)[nH]c(N/N=C/c2cccs2)n1 | 12.1% | 6.2% | 12.2% | 8.4% | -5.7% | 16.9µM*
CN(C)c1ccc(C(=O)Nc2ccc(CN3CCS(=O)(=O)CC3)cc2)cc1 | 27.5% | x | 22.5% | 8.2% | x | 13.5µM*
CCn1cc2nc(SCC(=O)Nc3ccc(OC)c(OC)c3)n(Cc3ccc(OC)cc3)c(=O)c2n1 | 7.7% | x | -0.7% | 6.8% | x | 16.9µM*
Nc1cc(-c2ccccc2)nn1Cc1ccccc1 | -8.5% | -43.9% | 9.0% | 0.2% | 2.7% | -6.6%
Cc1ccc(-n2nnc(-c3cccnc3Cl)n2)cc1 | 0.794µM* | x | 0.794µM* | 5.8µM* | x | 0.757µM*
COCCn1c(C)cc(C(=O)CSc2cc(C)c3ccc(OC)cc3n2)c1C | 18.6% | x | 6.9% | 1.8% | x | 3.01µM*
O=C(Nc1nc(-c2cccc3ccccc23)cs1)c1cnccn1 | -1.8% | 6.5% | 4.1% | -0.6% | -0.2% | -19.8%
O=C(O)c1cccc(NC(=S)NC(=O)c2ccc(-c3ccc(Cl)cc3)o2)c1 | u | 72.7% | 17.7% | 9.2% | 1.6% | 15.1µM*
COc1cccc(/C=C2\SC(=S)N(CC3CCCO3)C2=O)c1 (stereo not given) | -8.2% | -19.8% | -2.6% | 5.9% | 1.1% | 10.7µM*
COc1cc2oc(-c3ccc(O)cc3)cc(=O)c2c(OC)c1O | 1.3% | x | -2.2% | 16.4µM* | x | 23.9µM*
SMILES | Rab9 promoter act | SMN2 splice enh | NPC1 prom act | ELG1 genotoxic | KinaseGlo FLuc | FLuc counter
COc1ccc(Cn2c(=O)[nH]c3cc(C(=O)N4CCN(c5cccc(OC)c5)CC4)ccc3c2=O)cc1 | x | -8.3% | x | x | x | -2.3%
CCC(NC(=O)c1cc(COc2ccc(Cl)cc2OC)on1)c1ccncc1 (stereo not given) | 3.98µM* | x | 3.55µM* | u | x | 4.78µM*
CC(C)C(=O)Nc1ccc(NC(=O)c2cccs2)cn1 | u | 7.1% | u | 18.4µM* | 8.7% | u
Cc1nn(CCC(=O)Nc2cc(F)ccc2F)c(=O)c2nn(-c3ccccc3)c(C)c12 | x | x | x | x | x | -1.5%
Cc1ccc2oc(Nc3nc(C)cc(C)n3)nc2c1 | 3.16µM* | 4.2% | u | 8.9% | 5.1% | u
CCCCN=C1NN=C(c2ccc(C)c(C)c2)CS1 | 1.58µM* | 14.1µM* | 2.82µM* | 13.2% | 1.4% | 23.9µM*
CC1=CCC(/C=N\Nc2nnc3c(n2)[nH]c2ccccc23)CC1 (stereo not given) | u | 9.4% | u | u | -3.7% | 1.51µM*
COc1ccc(-n2c(C)cc(C(=O)COC(=O)c3cc(NC(=O)c4cccs4)c(OC)c(OC)c3)c2C)cc1 | -0.9% | -2.4% | -7.2% | -5.0% | 2.1% | -0.5%
Cc1ccc2cc3c(N)c(C(=O)N4CCOCC4)sc3nc2c1 | 3.98µM* | x | 0.316µM* | 1.16µM* | x | 2.39µM*
COc1ccc2c(c1)c(=O)oc1c(C)c(OC(C)C(=O)NCC3CCC(C(=O)O)CC3)ccc12 (stereo not given) | 4.9% | x | 7.8% | 9.1% | x | 15.1µM*
O=C(O)c1cccc(NC(=O)c2ccc(COc3ccc(Cl)cc3)cc2)c1 | 3.16µM* | x | u | 8.2% | x | 6.01µM*
COc1ccc(-n2c(=O)c3ccc(C(=O)NCc4ccc(C)cc4)cc3n(Cc3cccc(Cl)c3)c2=O)cc1 | x | 0.5% | x | x | x | -0.8%
O=C(Nc1ccccn1)c1ccc(S(=O)(=O)N2CCCC2)cc1 | 20.4% | x | 15.3% | 12.6% | x | u
Fc1ccc(Oc2ccc3nnc(C(F)(F)F)n3n2)cc1 | -5.0% | -0.2% | -6.5% | 11.3% | -2.1% | -1.9%
C/C(=N/NC(=O)c1nnn(-c2nonc2N)c1-c1ccccc1)c1ccc2c(c1)OCO2 | 0.9% | x | 1.0% | -10.6% | x | -0.5%
CC(=O)c1c(C)[nH]c(C(=O)Nc2ccc(S(=O)(=O)N(C)C)cc2)c1C | 1.9% | x | -9.5% | 7.9% | x | -2.3%
CCCCS/C(N)=N/N=C/c1ccccc1O | 3.16µM* | 2.8% | u | u | -3.8% | 13.5µM*
COc1ccc(C(=O)NNC2=NS(=O)(=O)c3ccccc32)cc1OC | -2.3% | x | 1.5% | -5.0% | x | 15.1µM*
Brc1ccc(C2Nc3cccc4cccc(c34)N2)s1 | u | 14.3%[1.84 µM] | 19.6% | -0.3% | -6.4% | u
Oc1ccc(Br)cc1/C=N/Nc1ncc(-c2ccccc2)cn1 | -1.1% | -84.7% | -16.2% | 1.2% | 5.3% | -3.5%
CCCCOc1ccc(C(=O)Nc2ccc(CN3CCOCC3)cc2)cc1 | -23.8% | x | -9.5% | -1.2% | x | u
CCCCN(CC)CCCNC(=O)c1cc2c(=O)[nH]c3ccccc3c2n1C | x | 16.2% | x | x | x | -3.8%
CC(=O)c1c(C)[nH]c(C(=O)Nc2cccc(S(=O)(=O)N(C)C)c2)c1C | u | 11.2µM* | 1.0% | u | -2.0% | -17.8%
Clc1ccc(Nc2ccc(NCc3ccccc3)nn2)cc1 | -2.9% | -6.0% | -3.7% | 16.2% | -3.0% | u
Cc1c(CCC(=O)NCc2ccc(F)cc2)c(=O)oc2cc(O)ccc12 | x | x | x | x | x | 3.2%
O=C(N/N=C/c1ccc(F)cc1)c1c(O)c2ccccc2[nH]c1=O | -3.1% | x | 0.5% | 0.2% | x | -1.6%

Screens from PubChem BioAssay.
